Data: PubChem BioAssay (Tox21)
Records with an inconclusive call do not appear. Active and inactive are the calls of the source. Unless noted, the call rests on the fitted dose curve.

Assays:
[1] = Nuclear factor erythroid 2-related factor 2/antioxidant responsive element (Nrf2/ARE) small molecule agonists: qHTS cell viability counter screen in human keratinocytes (AID 1919968; active means well fitted curve in the direction sought with a large enough effect in the repeat runs; an effect the other way counts as inactive or inconclusive; further: nearly all actives have a fitted effect of over 55% in size; further: potency means the concentration at half of the fitted maximal effect)
In short: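 KeratinoSens cells (HaCaT keratinocytes stably carrying an ARE-luciferase reporter) were seeded at 1,500 cells/well and rested 5 h at 37 C/5% CO2. They were then exposed to compounds in DMSO for 23 h. Viability was read by CellTiter-Fluor fluorescence after 1 h.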

[2] = Nuclear factor erythroid 2-related factor 2/antioxidant responsive element (Nrf2/ARE) small molecule agonists: luciferase reporter gene qHTS assay in human keratinocytes (AID 1919969); further: nearly all actives have a fitted effect of over 35% in size; further: potency means the concentration at half of the fitted maximal effect
[3] = target: KiSS-1 receptor (Homo sapiens) (UniProt Q969F8); assay: Human kisspeptin (KISS1R) small molecule agonists, calcium flux assay in KISS1R-HEK293 cells (AID 1920064; active means well fitted curve in the direction sought with a large enough effect in the repeat runs; an effect the other way counts as inactive or inconclusive)
In short: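 HEK293 cells stably expressing human KISS1R were plated 18 h at 37 °C, loaded with calcium dye for 1 h at 37 °C, then given compound by pin tool. Fluorescence (Ex/Em 480/540) was read kinetically for 3 min.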

[4] = G protein-coupled receptor (GPCR) small molecule agonists, calcium flux assay: HEK293 wild type cell line counter screen (AID 1920065)
In short: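 Cells were plated and cultured 18 h at 37 C/5% CO2, then loaded with calcium dye for 1 h at 37 C. Compounds in DMSO were pin-transferred in agonist mode, and fluorescence (Ex/Em 480/540) was read kinetically for 3 min at 1 s intervals.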

[5] = p53 small molecule agonists, cell-based qHTS assay with human liver microsomes (AID 1963577)
In short: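 Fluorescence of the beta-lactamase reporter in p53RE-bla cells, detected with LiveBLAzer substrate (2 h, room temperature, dark), served as the read-out after 16 h compound exposure at 37 C with human liver microsomes and NADPH, each 0.5 mg/mL final.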

[6] = p53 small molecule agonists, cell-based qHTS assay with rat liver microsomes (AID 1963578)
In short: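 Cells carrying a p53 response element–beta-lactamase reporter were plated and rested 5 h, then dosed with compound in DMSO plus rat liver microsomes and NADPH, each at 0.5 mg/mL final. After 16 h at 37 C, LiveBLAzer substrate was added for 2 h.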

[7] = p53 small molecule agonists, cell-based qHTS assay with human liver microsomes: qHTS cell viability counter screen (AID 1963579); further: nearly all actives have a fitted effect of over 45% in size
In short: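 Cytotoxicity counter screen: p53RE-bla, 4,000 cells/well; 5 h settle, 37 C/5% CO2; cpd + HLM 0.5 mg/mL + NADPH 0.5 mg/mL (final); 16 h, 37 C; CellTiter-Glo, 30 min RT, luminescence.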

[8] = p53 small molecule agonists, cell-based qHTS assay with rat liver microsomes: qHTS cell viability counter screen (AID 1963580); further: nearly all actives have a fitted effect of over 45% in size
In short: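 Viability is assessed in parallel with the p53 reporter read: HCT-116 p53RE-bla cells receive compounds plus rat microsomes and NADPH (0.5 mg/mL final apiece), incubate 16 h at 37 C, and then CellTiter-Glo luminescence is recorded.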

[9] = p53 small molecule agonists, cell-based qHTS assay (AID 1963582; active means well fitted activation curve with a large enough effect in the signal ratio in the repeat runs, not every such curve was filed as active; the % refers to the signal ratio)
In short: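 p53RE-bla beta-lactamase reporter cells rested 5 h at 37 C/5% CO2, then received compounds in DMSO by pin transfer and were incubated 16 h at 37 C. LiveBLAzer B/G FRET substrate was loaded for 2 h at room temperature before fluorescence reading.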

[10] = target: 5-hydroxytryptamine receptor 2A (Homo sapiens) (UniProt P28223); assay: 5-hydroxytryptamine receptor 2A (HTR2A) small molecule antagonists, cell-based qHTS assay (AID 1963586); further: nearly all actives have a fitted effect of over 45% in size
In short: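 Antagonist-mode intracellular calcium assay: DOI (4 nM) added after 5 min compound pre-incubation at room temperature to dye-loaded HTR2A-CHO cells. Fluorescence followed for 3 min, sampled every second.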

[11] = target: 5-hydroxytryptamine receptor 2A (Homo sapiens) (UniProt P28223); assay: 5-hydroxytryptamine receptor 2A (HTR2A) small molecule agonists, cell-based qHTS assay (AID 1963587); further: nearly all actives have a fitted effect of over 30% in size; further: potency means the concentration at half of the fitted maximal effect
In short: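 CHO cells stably expressing human HTR2A, plated 18 h, loaded with calcium dye 1 h at 37 C. Agonist mode: compounds added and intracellular calcium fluorescence recorded kinetically for 2 min at 1 sec intervals.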

[12] = target: Muscarinic acetylcholine receptor M1 (Homo sapiens) (UniProt P11229); assay: Cholinergic receptor muscarinic 1 (CHRM1) small molecule antagonists, cell-based qHTS assay (AID 1963588); further: nearly all actives have a fitted effect of over 40% in size; further: potency means the concentration at half of the fitted maximal effect
In short: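 CHRM1-CHO calcium-flux assay, antagonist mode. Cells were seeded 18 h, dye-loaded 1 h at 37 C and given compound for 5 min at RT, then acetylcholine was added at 50nM. FDSS fluorescence was read 3 min; 15 concentrations, three runs.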

[13] = target: Muscarinic acetylcholine receptor M1 (Homo sapiens) (UniProt P11229); assay: Cholinergic receptor muscarinic 1 (CHRM1) small molecule agonists, cell-based qHTS assay (AID 1963589); further: nearly all actives have a fitted effect of over 35% in size
In short: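 CHO cells stably expressing human CHRM1, seeded 18 h at 37 C/5% CO2, dye-loaded 1 h at 37 C, then given compound in agonist mode; intracellular calcium fluorescence read kinetically at 1 s intervals. Fifteen concentrations, three independent runs.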

[14] = cAMP Responsive Elements (CRE) small molecule agonists, cell-based qHTS assay (AID 1963590)
In short: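 CRE-bla HEK 293T cells in DMEM with 10% dialyzed FBS, NEAA, pyruvate and 25 mM HEPES were plated 18 h at 37 C/5% CO2, then exposed to compounds in DMSO for 3 h before LiveBLAzer B/G FRET substrate addition.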

[15] = cAMP Responsive Elements (CRE) small molecule antagonists, cell-based qHTS assay (AID 1963591; active means well fitted inhibition curve with a large enough effect in the signal ratio in the repeat runs, not every such curve was filed as active; the % refers to the signal ratio)
In short: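 CRE-bla HEK293T cells were plated 18 h at 37 °C/5% CO2, pinned with compound in DMSO, then stimulated with NKH477 at 0.25 uM final for 3 h. LiveBLAzer B/G FRET substrate was added and plates incubated 2 h at room temperature.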

[16] = target: Beta-2 adrenergic receptor (Homo sapiens) (UniProt P07550); assay: Adrenergic beta2 receptor (ADRB2) small molecule antagonists, cell-based qHTS assay (AID 1963592); further: series mostly up to about 92 µM; nearly all actives have a fitted effect of over 50% in size
In short: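 Cells (CHO, stable ADRB2 overexpression) incubated 18-20hr at 37C; compounds added from DMSO; agonist mix (1nM isoproterenol, 100uM IBMX, 25uM Ro-20-1724) added; 0.5hr RT; d2-cAMP and anti-cAMP-cryptate added; 1hr RT; 665/615 nm read.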

[17] = target: D(2) dopamine receptor (Homo sapiens) (UniProt P14416); assay: Dopamine D2 receptor (DRD2) small molecule antagonists, cell-based qHTS assay (AID 1963595; active means well fitted inhibition curve with a large enough effect in the signal ratio in the repeat runs, with a control signal flat; the % refers to the signal ratio; further: potency means the concentration at half of the fitted maximal effect)
In short: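 HEK293 cells stably expressing DRD2 were preincubated with 0.1 mM Ro20-1724, then with compound for 10 min at room temperature. Cells were stimulated with 200 nM NKH477 plus 12 nM quinpirole for 30 min, and cAMP was read by HTRF.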

[18] = p53 small molecule agonists, cell-based qHTS assay: qHTS cell viability counter screen (AID 1963581); further: nearly all actives have a fitted effect of over 45% in size
In short: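 p53RE-bla HCT-116 cells were exposed to compounds for 16 h at 37 C; after the beta-lactamase FRET read in the same wells, CellTiter-Glo was added and luminescence (intracellular ATP) read after 30 min at room temperature.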

[19] = target: D(2) dopamine receptor (Homo sapiens) (UniProt P14416); assay: Dopamine D2 receptor (DRD2) small molecule agonists, cell-based qHTS assay (AID 1963594); further: nearly all actives have a fitted effect of over 35% in size
In short: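 HEK293 cells stably expressing human DRD2, pre-treated with PDE inhibitor Ro20-1724 (0.1 mM final) and compound 10 min at room temperature, then stimulated with NKH477 (200nM […]) for 30 min. cAMP read by HTRF (665/620 nm).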
On the % scale 0 is the no-effect control and ±100 the full control effect.

Sequence of Muscarinic acetylcholine receptor M1 (Homo sapiens) (P11229 whole entry, looked up): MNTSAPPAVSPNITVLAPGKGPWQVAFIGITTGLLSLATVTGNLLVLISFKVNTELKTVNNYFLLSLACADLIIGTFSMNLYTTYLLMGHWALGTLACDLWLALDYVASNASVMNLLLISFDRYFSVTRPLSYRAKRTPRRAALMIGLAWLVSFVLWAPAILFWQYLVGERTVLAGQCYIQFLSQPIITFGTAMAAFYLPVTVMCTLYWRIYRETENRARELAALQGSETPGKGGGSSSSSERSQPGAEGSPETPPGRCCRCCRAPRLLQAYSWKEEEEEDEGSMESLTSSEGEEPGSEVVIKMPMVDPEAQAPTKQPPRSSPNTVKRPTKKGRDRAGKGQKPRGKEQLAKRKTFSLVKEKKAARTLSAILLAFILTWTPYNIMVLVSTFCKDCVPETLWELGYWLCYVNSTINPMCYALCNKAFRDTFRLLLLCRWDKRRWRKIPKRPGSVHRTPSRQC
Sequence of Beta-2 adrenergic receptor (Homo sapiens) (P07550 whole entry, looked up): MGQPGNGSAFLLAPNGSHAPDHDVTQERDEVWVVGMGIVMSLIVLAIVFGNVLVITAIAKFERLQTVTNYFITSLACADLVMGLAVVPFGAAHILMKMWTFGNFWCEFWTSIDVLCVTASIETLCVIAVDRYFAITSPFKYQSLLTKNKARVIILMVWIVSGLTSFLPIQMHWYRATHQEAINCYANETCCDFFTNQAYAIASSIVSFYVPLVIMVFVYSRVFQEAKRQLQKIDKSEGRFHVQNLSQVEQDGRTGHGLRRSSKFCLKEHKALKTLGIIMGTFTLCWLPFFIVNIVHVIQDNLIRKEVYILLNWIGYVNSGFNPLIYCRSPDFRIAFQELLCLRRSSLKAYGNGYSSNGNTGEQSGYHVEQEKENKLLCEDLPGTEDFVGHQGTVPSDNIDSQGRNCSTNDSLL
Sequence of KiSS-1 receptor (Homo sapiens) (Q969F8 whole entry, looked up): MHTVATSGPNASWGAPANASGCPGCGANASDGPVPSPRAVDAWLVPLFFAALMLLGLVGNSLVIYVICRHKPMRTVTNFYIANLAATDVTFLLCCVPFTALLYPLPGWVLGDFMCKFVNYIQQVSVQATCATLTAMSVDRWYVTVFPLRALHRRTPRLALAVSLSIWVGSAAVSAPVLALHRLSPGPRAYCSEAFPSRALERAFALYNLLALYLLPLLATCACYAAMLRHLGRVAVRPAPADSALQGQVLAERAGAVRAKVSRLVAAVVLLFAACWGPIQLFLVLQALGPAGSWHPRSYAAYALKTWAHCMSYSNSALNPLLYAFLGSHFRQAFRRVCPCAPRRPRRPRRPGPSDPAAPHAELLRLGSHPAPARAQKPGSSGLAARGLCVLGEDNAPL
Sequence of 5-hydroxytryptamine receptor 2A (Homo sapiens) (P28223 whole entry, looked up): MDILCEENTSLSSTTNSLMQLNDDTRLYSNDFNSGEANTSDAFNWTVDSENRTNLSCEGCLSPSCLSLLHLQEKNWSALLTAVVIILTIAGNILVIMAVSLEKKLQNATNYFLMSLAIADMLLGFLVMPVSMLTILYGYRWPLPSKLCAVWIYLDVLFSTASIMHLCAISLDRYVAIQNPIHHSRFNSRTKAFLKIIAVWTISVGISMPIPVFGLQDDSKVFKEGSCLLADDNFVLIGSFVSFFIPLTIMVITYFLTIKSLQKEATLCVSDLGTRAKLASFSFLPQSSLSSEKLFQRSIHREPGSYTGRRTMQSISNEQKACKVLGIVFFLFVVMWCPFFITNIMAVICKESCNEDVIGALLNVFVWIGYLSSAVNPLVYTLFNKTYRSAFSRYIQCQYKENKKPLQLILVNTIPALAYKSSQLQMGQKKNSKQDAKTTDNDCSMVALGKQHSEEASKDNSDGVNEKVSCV
Sequence of D(2) dopamine receptor (Homo sapiens) (P14416 whole entry, looked up): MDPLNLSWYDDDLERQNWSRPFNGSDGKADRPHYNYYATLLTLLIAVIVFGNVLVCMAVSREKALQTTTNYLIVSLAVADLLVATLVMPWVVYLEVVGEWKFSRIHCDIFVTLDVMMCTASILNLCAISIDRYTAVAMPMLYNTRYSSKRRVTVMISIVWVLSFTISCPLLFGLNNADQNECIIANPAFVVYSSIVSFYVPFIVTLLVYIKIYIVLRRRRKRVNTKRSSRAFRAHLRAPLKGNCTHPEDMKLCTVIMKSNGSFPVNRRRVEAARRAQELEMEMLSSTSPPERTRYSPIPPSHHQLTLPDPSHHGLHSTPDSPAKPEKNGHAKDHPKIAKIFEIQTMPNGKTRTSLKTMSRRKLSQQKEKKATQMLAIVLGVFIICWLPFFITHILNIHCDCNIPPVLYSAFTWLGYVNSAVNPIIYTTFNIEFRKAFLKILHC

COc1cc(C(=O)NCCCCCC(=O)O)cc(OC)c1OC
inactive: Potency [1] | Potency [2] | outcome [3] | outcome [4] | Potency [5] | Potency [6] | Potency [7] | Potency [8] | Potency [9] | Potency [10] | Potency [11] | Potency [12] | Potency [13] | Potency [14] | Potency [15] | Potency [16] | Potency [17]

C[C@]12CCC(=O)C=C1CC[C@@H]1[C@@H]2[C@@H](O)C[C@@]2(C)[C@H]1CC[C@]2(O)C(=O)COC(=O)CCC(=O)O
inactive: Potency [1] | Potency [2] | outcome [3] | outcome [4] | Potency [5] | Potency [6] | Potency [7] | Potency [8] | Potency [18] | Potency [10] | Potency [11] | Potency [12] | Potency [13] | Potency [15] | Potency [16] | Potency [19] | Potency [17]

CCCCCCCCCCCCCCNCCO
active: Potency [1] 26.6 µM | Potency [2] 13.3 µM | Potency [11] 23.9 µM
inactive: outcome [3] | outcome [4] | Potency [5] | Potency [6] | Potency [7] | Potency [8] | Potency [9] | Potency [12] | Potency [13] | Potency [14] | Potency [16] | Potency [17]

CCCCCCC(O)CCCCCCCCCCC(=O)OC (stereo not drawn)
inactive: Potency [1] | Potency [2] | outcome [3] | outcome [4] | Potency [5] | Potency [6] | Potency [7] | Potency [8] | Potency [18] | Potency [9] | Potency [10] | Potency [11] | Potency [13] | Potency [15] | Potency [16] | Potency [19]

CN(C)[C@@H]1C(=O)C(C(=O)NCN2CCCC2)=C(O)[C@@]2(O)C(=O)C3=C(O)c4c(O)cccc4[C@@](C)(O)C3C[C@@H]12 (stereo partly drawn)
inactive: Potency [1] | Potency [2] | outcome [3] | outcome [4] | Potency [5] | Potency [6] | Potency [8] | Potency [18] | Potency [9] | Potency [10] | Potency [11] | Potency [12] | Potency [13] | Potency [14] | Potency [16] | Potency [19] | Potency [17]

OCC(CBr)(CBr)CBr
inactive: Potency [1] | Potency [2] | outcome [3] | Potency [5] | Potency [8] | Potency [18] | Potency [9] | Potency [10] | Potency [11] | Potency [12] | Potency [13] | Potency [14] | Potency [15] | Potency [19] | Potency [17]

Cc1nc2n(c(=O)c1CCN1CCC(c3noc4cc(F)ccc34)CC1)CCC[C@H]2O
inactive: activity change, negative = cytotoxicity [1] 0.553% [at 19 µM] | activity, positive = activation [2] 1.67% [at 19 µM] | activation [3] 2.67% [at 15.8 µM] | activation [4] -0.871% [at 11.8 µM] | activation [5] -1.61% [at 13.5 µM] | activity change, negative = cytotoxicity [7] -2.44% [at 13.5 µM] | activity change, negative = cytotoxicity [8] 3.38% [at 13.5 µM] | activity change, negative = cytotoxicity [18] -16.9% [at 13.5 µM] | activation [9] -2.71% [at 13.5 µM] | activation [11] -9.85% [at 15.9 µM] | activation [13] -0.822% [at 15.8 µM] | activation [14] -1.39% [at 19 µM] | activity change, negative = inhibition [15] 6.49% [at 18.9 µM] | activity change, negative = inhibition [16] -0.824% [at 19 µM] | activation [19] -27% [at 19 µM]
active: Potency [12] 4.48 µM | Potency [17] 0.0326 µM

CCCC(=O)OCCC(C)C
inactive: Potency [1] | Potency [2] | outcome [3] | outcome [4] | Potency [6] | Potency [7] | Potency [8] | Potency [18] | Potency [9] | Potency [10] | Potency [11] | Potency [12] | Potency [13] | Potency [14] | Potency [15] | Potency [16] | Potency [19] | Potency [17]

Oc1ccccc1C=NCc1ccccc1
inactive: Potency [1] | Potency [2] | outcome [3] | outcome [4] | Potency [5] | Potency [6] | Potency [18] | Potency [9] | Potency [11] | Potency [12] | Potency [13] | Potency [14] | Potency [15] | Potency [16] | Potency [19] | Potency [17]

CCCCCCCCOC(C)=O
inactive: Potency [1] | Potency [2] | outcome [3] | Potency [5] | Potency [6] | Potency [7] | Potency [18] | Potency [9] | Potency [10] | Potency [11] | Potency [12] | Potency [13] | Potency [14] | Potency [15] | Potency [16] | Potency [19] | Potency [17]

CC(=O)Nc1cc(S(=O)(=O)O)cc2cc(S(=O)(=O)O)c(N=Nc3ccccc3)c(O)c12
inactive: Potency [2] | outcome [3] | outcome [4] | Potency [5] | Potency [7] | Potency [8] | Potency [18] | Potency [9] | Potency [11] | Potency [12] | Potency [13] | Potency [14] | Potency [15] | Potency [19]
active: Potency [1] 27.3 µM

Cc1ccc2c(c1[N+](=O)[O-])C(=O)c1ccccc1C2=O
active: Potency [2] 16.9 µM
inactive: Potency [1] | outcome [3] | outcome [4] | Potency [5] | Potency [6] | Potency [18] | Potency [10] | Potency [11] | Potency [12] | Potency [13] | Potency [15] | Potency [16] | Potency [19]

CCCC(=O)c1cc(O)c(O)cc1O
active: Potency [1] 9.69 µM | Potency [2] 4.86 µM | Potency [11] 0.436 µM
inactive: outcome [3] | outcome [4] | Potency [5] | Potency [6] | Potency [8] | Potency [10] | Potency [12]

CC(=O)OCC[N+](C)(C)C
inactive: Potency [1] | Potency [2] | outcome [3] | Potency [5] | Potency [7] | Potency [8] | Potency [18] | Potency [9] | Potency [10] | Potency [11] | Potency [14] | Potency [15] | Potency [19] | Potency [17]
